Screening results as filed in PubChem BioAssay.
An excerpt weighted towards active compounds, which were near 19% of everything screened.
LASV entry inh = blocks Lassa virus binding to or entry into cells; Lassa virus pseudotype entry inhibition, cell reporter; Potency, µM (titrated, usually from 37.9 µM), without a hit: top-dose activity change, negative = inhibition, actives largely listed as inhibitors; 1.2% of 300,000 active; AID 540256; calls by dose curve; tested in HEK293 cells; further: potency means the concentration at half of the fitted maximal effect; on the % scale 0 is the no-effect control and ±100 the full control effect; nearly all actives have a fitted effect of over 50% in size
CHX counter = affects cycloheximide protein synthesis inhibition readout, counter-screen | cell reporter, cycloheximide protein synthesis inhibition counterscreen | max response, % | 12% of 300,000 active | AID 2314; in the data active means max response mostly above about 13%, no sharp cut-off; inactive means mostly below about 14%; further: read at 38.3 µM for the half of the compounds with a filed dose; 0% is about no effect
MARV entry inh = Marburg virus entry inhibition; Marburg virus pseudotyped entry inhibition, cell reporter; Potency, µM (doses to about 37.8 µM), for inactives: at the highest dose activity change, negative = inhibition, most hits filed as inhibitors; 1.8% of 300,000 active; AID 540276; calls by dose curve; tested in HEK293 cells; further: potency means the concentration at half of the fitted maximal effect; on the % scale 0 is the no-effect control and ±100 the full control effect
Pf growth 48h = inhibits P. falciparum growth in the first generation, 48 h | P. falciparum luciferase growth in erythrocytes, 48 h | Potency, µM (top dose mostly 28.7 µM), for inactives: at the highest dose activity change, negative = inhibition, hits mostly inhibitors | 5.9% of 310,000 active; further: potency means the concentration at half of the fitted maximal effect; on the % scale 0 is the no-effect control and ±100 the full control effect
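A one-generation exposure of luciferase-tagged malaria parasites in RPMI 1640/Albumax erythrocyte culture, 37 C and 5% CO2. Inhibition is inferred from decreased luminescence after adding detection reagent.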
Shiga inhibitor = blocks Shiga toxin action in Vero cells | 9.2% of 290,000 active | Vero cells, Shiga toxin protein synthesis inhibition reporter | inhibition, % at 38.7 µM; in the data active means inhibition mostly above about 28%, no sharp cut-off; inactive means mostly below about 43%; further: 0% is about no effect
Pf growth 96h = inhibits malaria parasite growth, 96 h | P. falciparum luciferase reporter growth, 96 h | Potency, µM (series often up to 28.7 µM), for the others: at the top dose activity change, negative = inhibition, usual class: inhibitors | 6.9% of 320,000 active | AID 504834; further: potency means the concentration at half of the fitted maximal effect; on the % scale 0 is the no-effect control and ±100 the full control effect
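96 h incubation, 37 C, 5% CO2, of luciferase-reporter P. falciparum-infected RBCs (2% hematocrit, 0.05% parasitemia final) with test compounds; endpoint luminescence.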
An asterisk follows results filed as active; [ ] = dose if it differs, or a comment. Unless noted, the call rests on the fitted dose curve; in most records, active means well fitted inhibition curve with a large enough effect; inconclusive means small, poorly fitted or top-dose-only effect, or another doubt; inactive means no such curve, though single readings can be large or run the other way.

How did COc1cc(CNc2ccc(N3CCCC3)cc2)ccc1OCc1ccccc1 do in these assays?
LASV entry inh: -27.4%; CHX counter: 41.9*; MARV entry inh: inconclusive; Pf growth 48h: 8.28µM*; Shiga inhibitor: 54.8*; Pf growth 96h: 7.9%

Results for COc1ccccc1NC(=O)c1oc2ccccc2c1NC(=O)C1CCCCC1 ?
LASV entry inh: 7.4%[46.1 µM]; MARV entry inh: -4.4%[46.1 µM]

How did CN(C)c1ccc(/C=N/NC(=O)c2cccc(N3CCCC3=O)c2)cc1 do in these assays?
LASV entry inh: -11.7%; CHX counter: 16.3; MARV entry inh: 13.0%[46.1 µM]; Pf growth 48h: -13.6%; Shiga inhibitor: 17.3; Pf growth 96h: 4.0%

How did Cc1cc2c(s1)c1cnn(Cc3ccccc3F)c(=O)c1n2C do in these assays?
LASV entry inh: 8.1%; CHX counter: 29.5; MARV entry inh: 12.2%[46.1 µM]; Pf growth 48h: 24.9%; Shiga inhibitor: -2.0; Pf growth 96h: -0.8%

What do the screens show for `COc1cc(C(=O)Nc2ccccc2N2CCN(S(C)(=O)=O)CC2)cc(OC)c1OC`?
LASV entry inh: -11.9%; CHX counter: -1.1; MARV entry inh: -20.1%; Pf growth 48h: inconclusive; Shiga inhibitor: -6.5

How did O=C(O)/C=C\c1ccccc1Oc1ccc(F)cc1 do in these assays?
LASV entry inh: -0.9%[46.1 µM]; CHX counter: 11.5; MARV entry inh: 12.1%[46.1 µM]; Pf growth 48h: -16.9%; Shiga inhibitor: 2.6; Pf growth 96h: 98.3%

Results for O=C(CCCCl)Nc1c2c(nn1-c1ccccc1)CSC2 ?
CHX counter: -1.0; Pf growth 48h: -8.8%; Shiga inhibitor: 8.0; Pf growth 96h: 8.2%

How did COc1ccccc1NS(=O)(=O)c1cc(NC(=O)c2ccncc2)ccc1N1CCCC1 do in these assays?
LASV entry inh: inconclusive; CHX counter: -3.0; MARV entry inh: 11.2µM*; Pf growth 48h: inconclusive; Shiga inhibitor: 2.3; Pf growth 96h: inconclusive

What do the screens show for `O=C(c1cccc(C(F)(F)F)c1)N1CCOc2ccccc21`?
CHX counter: 4.0; Pf growth 48h: 13.1µM*; Shiga inhibitor: 25.0; Pf growth 96h: 0.8%

What do the screens show for `C=CCNC(=O)N1CCC(c2nc3ccccc3s2)CC1`?
LASV entry inh: 12.4%[46.1 µM]; CHX counter: 7.5; MARV entry inh: inconclusive; Pf growth 48h: -12.5%; Shiga inhibitor: -3.0; Pf growth 96h: inconclusive

What do the screens show for `COc1ccc(OC)c2nc(-c3ccncc3)ccc12`?
CHX counter: 15.0*; Pf growth 48h: inconclusive; Shiga inhibitor: 8.5; Pf growth 96h: 12.3%

Results for Cc1c(Cl)cnc(NC(=O)COC(=O)c2ccc3ncsc3c2)c1Cl ?
LASV entry inh: 9.7%; CHX counter: 34.4*; MARV entry inh: 13.1%; Pf growth 48h: 272.1%; Shiga inhibitor: 59.7*; Pf growth 96h: 160.9%

What do the screens show for `Cc1ccc(CNC(=O)CSc2ccsc2[N+](=O)[O-])cc1`?
LASV entry inh: -9.2%[46.1 µM]; CHX counter: 53.7*; MARV entry inh: inconclusive; Pf growth 48h: -43.1%; Shiga inhibitor: 72.1*; Pf growth 96h: inconclusive

Results for C/C(=N\NC(=O)c1cc(C(C)(C)C)[nH]n1)C12CC3CC(CC(C3)C1)C2 ?
LASV entry inh: 11.8%; CHX counter: 22.7*; MARV entry inh: inconclusive; Pf growth 48h: 2.62µM*; Shiga inhibitor: 19.4; Pf growth 96h: 51.4%

How did Oc1[nH]c2ccccc2c1N=Nc1nc2ccccc2s1 do in these assays?
LASV entry inh: inconclusive; CHX counter: 35.4*; MARV entry inh: inconclusive; Shiga inhibitor: 48.9*; Pf growth 96h: 297.3%

Results for O=C(NCc1ccccc1)c1ccc2nc(CCc3ccccc3)oc2c1 ?
LASV entry inh: 5.2%[46.1 µM]

Results for Clc1ccc2c(c1)C(OC1CN3CCC1CC3)c1ccccc1CS2 (stereo unspecified) ?
LASV entry inh: inconclusive; CHX counter: -8.7; MARV entry inh: inconclusive; Pf growth 48h: inconclusive; Shiga inhibitor: -18.0; Pf growth 96h: inconclusive

Results for Cc1ccc(N(C)S(=O)(=O)c2cccc(C(=O)NCC(c3cccs3)N3CCOCC3)c2)cc1 (stereo unspecified) ?
LASV entry inh: -14.7%; MARV entry inh: -29.8%; Pf growth 48h: 11.7µM*; Pf growth 96h: inconclusive

How did COc1ccc2oc(C(=O)OCC(=O)Nc3ccc(C(=O)N(C)C)cc3)c(C)c2c1 do in these assays?
CHX counter: 16.6*; Pf growth 48h: 5.8%; Shiga inhibitor: 13.8; Pf growth 96h: 24.4%

What do the screens show for `Cc1cccc(N=Nc2cn[nH]c2-c2ccco2)c1`?
LASV entry inh: 9.6%; CHX counter: 53.8*; MARV entry inh: 26.3%[46.1 µM]; Pf growth 48h: inactive; Shiga inhibitor: 99.7*; Pf growth 96h: 217.9%

What do the screens show for `O=C(Nc1ccc(NC(=O)c2ccco2)c(Cl)c1)c1ccc2c(c1)OCCO2`?
LASV entry inh: inconclusive; CHX counter: 26.9*; MARV entry inh: inconclusive; Pf growth 48h: 108.9%; Shiga inhibitor: 64.4*; Pf growth 96h: 164.7%

How did Cc1ccc2nc(-c3ccc(NC(=S)NC(=O)C(C)C)cc3)sc2c1 do in these assays?
LASV entry inh: 0.4%; CHX counter: 52.5*; MARV entry inh: 12.7%; Pf growth 48h: 134.0%; Shiga inhibitor: 83.7*

Results for N#Cc1nc(Cc2cccc3ccccc23)oc1N1CCOCC1 ?
LASV entry inh: 5.2%; CHX counter: -2.5; MARV entry inh: 2.6%; Pf growth 48h: inconclusive; Shiga inhibitor: -2.4; Pf growth 96h: 2.08µM*

What do the screens show for `CCOc1ccc(N(CC(=O)NCc2ccccc2)C(=O)CCC(=O)Nc2nccs2)cc1`?
LASV entry inh: -37.2%; CHX counter: 9.0; MARV entry inh: inconclusive; Pf growth 48h: inconclusive; Shiga inhibitor: 19.5; Pf growth 96h: 15.3%

What do the screens show for `COc1c(/C=N/NC(=O)c2ccccc2O)c(CCN(C)C(C)=O)cc2c1OCO2`?
LASV entry inh: -4.0%; CHX counter: 16.1*; MARV entry inh: 1.8%; Pf growth 48h: 32.3%; Shiga inhibitor: 56.5*; Pf growth 96h: 0.6%

What do the screens show for `CCC1=C(OC(=O)N(CC)CC)N2C(=O)OC(=NCC3CC3)[C@]2(C)[C@H]2C1=CC[C@H]1C(=O)N(CC)C(=O)[C@H]12`?
CHX counter: -2.8; Pf growth 48h: 10.4µM*; Shiga inhibitor: -5.5; Pf growth 96h: inconclusive

Results for CN1C(=O)c2ccc(S(=O)(=O)c3ccc(C(=O)O)cc3)cc2C1=O ?
LASV entry inh: 11.5%; CHX counter: 11.0; MARV entry inh: 19.5%; Pf growth 48h: 17.2%; Shiga inhibitor: -0.7; Pf growth 96h: 30.2%

How did Cc1ccc(C)n1-c1nnc(N2CCC(C(=O)NCCCN3CC(C)CC(C)C3)CC2)s1 (stereo unspecified) do in these assays?
CHX counter: -3.9; Pf growth 48h: inconclusive; Shiga inhibitor: -10.1; Pf growth 96h: inconclusive

Results for CCOC(=O)c1c(NC(=O)c2cc3ccccc3c(=O)o2)sc2c1CCCC2 ?
LASV entry inh: -3.3%[46.1 µM]; MARV entry inh: -0.4%[46.1 µM]

Results for O=c1cccccc1NCc1ccccc1 ?
LASV entry inh: 25.9%; CHX counter: 26.1*; MARV entry inh: 9.9%; Shiga inhibitor: 6.3; Pf growth 96h: 1.3%

Results for NCCNc1ccc(C(=O)N2c3ccccc3Sc3ccccc32)cc1[N+](=O)[O-] ?
LASV entry inh: inconclusive; CHX counter: -5.8; MARV entry inh: inconclusive; Pf growth 48h: inconclusive; Shiga inhibitor: -6.7; Pf growth 96h: 81.2%
